The values below come from the supplement of paper PMC12669797.

± gives the standard deviation of the averaged measurements.

One test has as its system ES2. Put plainly: cell viability relative to DMSO control (MTS) (fraction of DMSO control); higher = more viable cells / less growth inhibition. The settings on record: 10 µM; 48 h. An outline of the steps: (§1)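 TOV-21G and ES2 clear cell carcinoma cells were plated in 96-well plates at 5000 cells per well, grown for 24 h, and then exposed to a 367-compound […] library at a final concentration of 10 µM, with vehicle alone in control wells. An MTS assay (CellTiter 96 AQueous One Solution) was read 48 h later according to the manufacturer's protocol. Viability is reported as a fraction of the vehicle control.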
`CCOc1nc(NC(=O)Cc2cc(OC)ccc2OC)cc(N)c1C#N` [JNK inhibitor VIII] had a cell viability of 1.09.

As for `Cc1cc(Nc2cc(N3CCN(C)CC3)nc(/C=C/c3ccccc3)n2)n[nH]1`, the cell viability turned out to be 0.534.

`C[C@H](NC(=O)/C(C#N)=C/c1cccc(Br)n1)c1ccccc1` returned a cell viability of 0.347.

Regarding `O=C(Cc1ccccc1)Nc1c2c(nc3ccccc13)N(Cc1ccccc1)CC2`, the cell viability is 0.96.

`Cn1nnc2c(C(N)=O)ncn2c1=O` [temozolomide] returned a cell viability of 1.2.

Turning to `N#C/C(=C\c1ccc(O)c(O)c1)C(=O)NCc1ccccc1`, the cell viability was 0.891 ± 0.39.

For the compound `COc1cc(/C=C(\C#N)C(N)=O)cc(CSc2nc3ccccc3s2)c1O`, the cell viability came out at 0.978 ± 0.072.

The compound `OCCn1cc(-c2cnc3nnn(Cc4ccc5ncccc5c4)c3n2)cn1` had a cell viability of 1.05.

`CSc1ccc(/C=C2/C(C)=C(CC(=O)O)c3cc(F)ccc32)cc1` [Sulindac sulfide] showed a cell viability of 1.38.

With `CCCCCCCC(=O)OCCOC(=O)CCCCCCC` [Dioctanoylglycol], the cell viability was found to be 1.3.

Compound `CCCCCCCCCCCCCCOc1ccc(C(=O)O)o1` registered a cell viability of 1.21.

On to `Cc1cc(N)c2ccccc2[n+]1CCCCCCCCCC[n+]1c(C)cc(N)c2ccccc21` [Dequalinium], for which the cell viability amounted to 0.383.

The compound `NC(=O)c1ccccc1` [Benzamide] registered a cell viability of 0.902.

`CS(=O)(=O)CCNCc1ccc(-c2ccc3ncnc(Nc4ccc(OCc5cccc(F)c5)c(Cl)c4)c3c2)o1` [lapatinib] had a cell viability of 0.482.

Compound `Ic1cccc(CSc2nnc(-c3ccncc3)o2)c1` [GSK-3 inhibitor II] registered a cell viability of 1.09.

As to `CCN(CC)CCCCNc1ncc2cc(-c3cc(OC)cc(OC)c3)c(NC(=O)NC(C)(C)C)nc2n1`, the cell viability turned out to be 0.366.

`CCCCCCCCCCC1=C(C)C(=O)C(OC)=C(OC)C1=O` [Decylubiquinone] yielded a cell viability of 1.02.

In turn, `C[S+]([O-])c1ccc(-c2nc(-c3ccc(F)cc3)c(-c3ccncc3)[nH]2)cc1` (configuration not stated) yielded a cell viability of 0.916.

With `CC(C)C[C@@H](C=O)NC(=O)[C@H](CC(C)C)NC(=O)[C@H](CC(C)C)NC(=O)OCc1ccccc1`, the cell viability worked out at 0.298.

Consider `Cn1c(=O)c2nc[nH]c2n(C)c1=O` [Theophylline], for which the cell viability amounted to 0.452.

As for `Cc1c2oc3c(C)ccc(C(=O)N[C@@H]4C(=O)N[C@H](C(C)C)C(=O)N5CCC[C@H]5C(=O)N(C)CC(=O)N(C)[C@@H](C(C)C)C(=O)O[C@@H]4C)c3nc-2c(C(=O)N[C@@H]2C(=O)N[C@H](C(C)C)C(=O)N3CCC[C@H]3C(=O)N(C)CC(=O)N(C)[C@@H](C(C)C)C(=O)O[C@@H]2C)c(N)c1=O` [Actinomycin D], the cell viability came to 0.584.

The compound `Nc1ncn([C@@H]2O[C@H](CO)[C@@H](O)[C@H]2O)c(=O)n1` [Azacytidine] showed a cell viability of 0.664.

On to `N#C/C(=C\c1ccc2oc(=O)[nH]c2c1)C(=O)c1ccc(O)c(O)c1`, for which the cell viability was determined as 0.972.

`CO[C@H]1C[C@@H]2CC[C@@H](C)[C@@](O)(O2)C(=O)C(=O)N2CCCC[C@H]2C(=O)O[C@H]([C@H](C)C[C@@H]2CC[C@@H](OCCO)[C@H](OC)C2)CC(=O)[C@H](C)/C=C(\C)[C@@H](O)[C@@H](OC)C(=O)[C@H](C)C[C@H](C)/C=C/C=C/C=C/1C` [everolimus] displayed a cell viability of 1.02.

As to `CCCCC(=O)Oc1ccccc1C(=O)O` [Valeryl salicylate], the cell viability stood at 0.917.

As for `Cc1ccc2nc(NCCN)c3ncc(C)n3c2c1`, the cell viability amounted to 0.489.

As to `CNC(=O)c1cc(Oc2ccc(NC(=O)Nc3ccc(Cl)c(C(F)(F)F)c3)cc2)ccn1` [sorafenib], the cell viability was determined as 0.402.

`NC(=O)NO` [Hydroxyurea]: the cell viability came out at 1.21.

Compound `Nc1nc2c(nc(Sc3ccc(Cl)cc3)n2C2O[C@@H]3CO[P+](O)(S)OC3[C@@H]2O)c(=O)[nH]1` (some centres not stated) registered a cell viability of 1.02 ± 0.17.

On to `CC[C@@]1(O)C[C@H](O[C@H]2C[C@H](N(C)C)[C@H](O[C@H]3C[C@H](O)[C@H](O[C@H]4CCC(=O)[C@H](C)O4)[C@H](C)O3)[C@H](C)O2)c2c(cc3c(c2O)C(=O)c2c(O)cccc2C3=O)[C@H]1C(=O)OC` [Aclarubicin], for which the cell viability came to 0.6.

On to `N#CCCc1ccc2c(c1)-c1[nH]c3ccc([N+](=O)[O-])cc3c1CC(=O)N2` [Alsterpaullone, 2-cyanoethyl], for which the cell viability came to 0.893.

`Nc1[nH]nc2nnc(-c3c(-c4ccccc4)nn4ccccc34)cc12` [ERK inhibitor II] displayed a cell viability of 0.847.

In the case of `CCNCCCNCCCCNCCCNCC` [N1,N12-Diethylspermine (BESpm)], the cell viability was 1.

As to `NC(=O)c1cccc2cn(-c3ccc([C@@H]4CCCNC4)cc3)nc12` [MK-4827 (Niraparib)], the cell viability is 0.61.

As for `COC(=O)C[C@H](NC(=O)[C@H](C)NC(=O)[C@@H](NC(=O)OCc1ccccc1)C(C)C)C(=O)CF`, the cell viability stood at 1.42.

`O=Nc1c(-c2c(O)[nH]c3cc(Br)ccc23)[nH]c2ccccc12` [GSK-3 inhibitor IX] showed a cell viability of 0.643.

The next test has as its system TOV-21G. The test is described as above. The following applies: 10 µM; 48 h. An outline of the steps: as §1
Compound `CCOc1nc(NC(=O)Cc2cc(OC)ccc2OC)cc(N)c1C#N` [JNK inhibitor VIII] displayed a cell viability of 1.12.

In turn, `Cc1cc(Nc2cc(N3CCN(C)CC3)nc(/C=C/c3ccccc3)n2)n[nH]1` had a cell viability of 0.289.

Take `C[C@H](NC(=O)/C(C#N)=C/c1cccc(Br)n1)c1ccccc1`: the cell viability turned out to be 0.392.

Compound `O=C(Cc1ccccc1)Nc1c2c(nc3ccccc13)N(Cc1ccccc1)CC2` yielded a cell viability of 0.839.

As to `Cn1nnc2c(C(N)=O)ncn2c1=O` [temozolomide], the cell viability was found to be 1.12.

Compound `N#C/C(=C\c1ccc(O)c(O)c1)C(=O)NCc1ccccc1` registered a cell viability of 1 ± 0.013.

As for `COc1cc(/C=C(\C#N)C(N)=O)cc(CSc2nc3ccccc3s2)c1O`, the cell viability turned out to be 1.067 ± 0.0093.

Regarding `OCCn1cc(-c2cnc3nnn(Cc4ccc5ncccc5c4)c3n2)cn1`, the cell viability is 1.18.

Regarding `CSc1ccc(/C=C2/C(C)=C(CC(=O)O)c3cc(F)ccc32)cc1` [Sulindac sulfide], the cell viability came out at 1.3.

Regarding `CCCCCCCC(=O)OCCOC(=O)CCCCCCC` [Dioctanoylglycol], the cell viability is 0.996.

For `CCCCCCCCCCCCCCOc1ccc(C(=O)O)o1`, the cell viability is 0.947.

Regarding `Cc1cc(N)c2ccccc2[n+]1CCCCCCCCCC[n+]1c(C)cc(N)c2ccccc21` [Dequalinium], the cell viability was determined as 0.42.

For `NC(=O)c1ccccc1` [Benzamide], the cell viability was 0.989.

The compound `CS(=O)(=O)CCNCc1ccc(-c2ccc3ncnc(Nc4ccc(OCc5cccc(F)c5)c(Cl)c4)c3c2)o1` [lapatinib] came in with a cell viability of 4.68.

On to `Ic1cccc(CSc2nnc(-c3ccncc3)o2)c1` [GSK-3 inhibitor II], for which the cell viability is 1.19.

On to `CCN(CC)CCCCNc1ncc2cc(-c3cc(OC)cc(OC)c3)c(NC(=O)NC(C)(C)C)nc2n1`, for which the cell viability stood at 0.915.

As for `CCCCCCCCCCC1=C(C)C(=O)C(OC)=C(OC)C1=O` [Decylubiquinone], the cell viability was found to be 0.981.

As for `C[S+]([O-])c1ccc(-c2nc(-c3ccc(F)cc3)c(-c3ccncc3)[nH]2)cc1` (configuration not stated), the cell viability was determined as 0.908.

`CC(C)C[C@@H](C=O)NC(=O)[C@H](CC(C)C)NC(=O)[C@H](CC(C)C)NC(=O)OCc1ccccc1` showed a cell viability of 0.255.

Consider `Cn1c(=O)c2nc[nH]c2n(C)c1=O` [Theophylline], for which the cell viability is 0.772.

As to `Cc1c2oc3c(C)ccc(C(=O)N[C@@H]4C(=O)N[C@H](C(C)C)C(=O)N5CCC[C@H]5C(=O)N(C)CC(=O)N(C)[C@@H](C(C)C)C(=O)O[C@@H]4C)c3nc-2c(C(=O)N[C@@H]2C(=O)N[C@H](C(C)C)C(=O)N3CCC[C@H]3C(=O)N(C)CC(=O)N(C)[C@@H](C(C)C)C(=O)O[C@@H]2C)c(N)c1=O` [Actinomycin D], the cell viability was determined as 0.456.

Regarding `Nc1ncn([C@@H]2O[C@H](CO)[C@@H](O)[C@H]2O)c(=O)n1` [Azacytidine], the cell viability worked out at 0.779.

For the compound `N#C/C(=C\c1ccc2oc(=O)[nH]c2c1)C(=O)c1ccc(O)c(O)c1`, the cell viability came out at 1.13.

For the compound `CO[C@H]1C[C@@H]2CC[C@@H](C)[C@@](O)(O2)C(=O)C(=O)N2CCCC[C@H]2C(=O)O[C@H]([C@H](C)C[C@@H]2CC[C@@H](OCCO)[C@H](OC)C2)CC(=O)[C@H](C)/C=C(\C)[C@@H](O)[C@@H](OC)C(=O)[C@H](C)C[C@H](C)/C=C/C=C/C=C/1C` [everolimus], the cell viability came to 0.831.

`CCCCC(=O)Oc1ccccc1C(=O)O` [Valeryl salicylate] gave a cell viability of 1.01.

`Cc1ccc2nc(NCCN)c3ncc(C)n3c2c1` showed a cell viability of 0.375.

Compound `CNC(=O)c1cc(Oc2ccc(NC(=O)Nc3ccc(Cl)c(C(F)(F)F)c3)cc2)ccn1` [sorafenib] returned a cell viability of 0.604.

As to `NC(=O)NO` [Hydroxyurea], the cell viability was determined as 0.811.

For the compound `Nc1nc2c(nc(Sc3ccc(Cl)cc3)n2C2O[C@@H]3CO[P+](O)(S)OC3[C@@H]2O)c(=O)[nH]1` (some centres not stated), the cell viability came out at 0.856 ± 0.084.

Turning to `CC[C@@]1(O)C[C@H](O[C@H]2C[C@H](N(C)C)[C@H](O[C@H]3C[C@H](O)[C@H](O[C@H]4CCC(=O)[C@H](C)O4)[C@H](C)O3)[C@H](C)O2)c2c(cc3c(c2O)C(=O)c2c(O)cccc2C3=O)[C@H]1C(=O)OC` [Aclarubicin], the cell viability was 0.385.

On to `N#CCCc1ccc2c(c1)-c1[nH]c3ccc([N+](=O)[O-])cc3c1CC(=O)N2` [Alsterpaullone, 2-cyanoethyl], for which the cell viability came to 0.778.

`Nc1[nH]nc2nnc(-c3c(-c4ccccc4)nn4ccccc34)cc12` [ERK inhibitor II] displayed a cell viability of 0.734.

Take `CCNCCCNCCCCNCCCNCC` [N1,N12-Diethylspermine (BESpm)]: the cell viability amounted to 0.731.

For `NC(=O)c1cccc2cn(-c3ccc([C@@H]4CCCNC4)cc3)nc12` [MK-4827 (Niraparib)], the cell viability is 0.783.

`COC(=O)C[C@H](NC(=O)[C@H](C)NC(=O)[C@@H](NC(=O)OCc1ccccc1)C(C)C)C(=O)CF` displayed a cell viability of 1.16.

`O=Nc1c(-c2c(O)[nH]c3cc(Br)ccc23)[nH]c2ccccc12` [GSK-3 inhibitor IX] displayed a cell viability of 0.36.
